PubChem BioAssay (NCI)
Compounds without any hit were thinned out: in the full panel of roughly 83,000, 20% have a hit.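 Single-dose data. Exposure time 48 hours. Values below 10 considered active.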 Unmarked numbers belong to inactive results. The source made the active and inactive calls.

Test system: HOP-62 NSCLC
Test: NCI-60 one-dose screen, 48 h (100 = growth as untreated, 0 = no growth, -100 = all killed)
Settings: 10 µM unless noted
Protocol: Growth inhibition of the HOP-62 human Non-Small Cell Lung tumor cell line is measured as a screen for anti-cancer activity. Cells are grown in 96 well plates and exposed to the test compound for 48 hours. Compounds are tested at a single concentration, which is 10^-5 M for most compounds. The reported endpoint is percent growth (GI% or GIPRCNT), where numbers from 0 - 100% represent growth inhibition, and numbers from -100% - 0 represent cell death. For example, a value of 40 represents 60% growth inhibition. A value of 0 means no net growth occurred over the course of the experiment. A value of -40 indicates 40% of cells at the beginning of the experiment died by the end of the experiment. A value of -100 means all cells are dead at the end of the experiment.
NCI-60 Human Tumor Cell Lines Screen was performed using the standard one-dose NCI protocol, which is described in more detail at https://dtp.cancer.gov/discovery_development/nci-60/default.htm.
Compounds with GIPRCNT values below 10 were considered active. Activity score was based on GIPRCNT using the following formula: […]
Score is 0 for GIPRCNT values of 100 or above, 50 for GIPRCNT values of 0, and 100 for GIPRCNT values of -100.

| Compound | growth |
| --- | --- |
| O=[N+]([O-])c1ccc(S(=O)(=O)N2CCN(C3=NS(=O)(=O)c4ccccc4N3c3ccccc3)CC2)cc1 | 99.7% |
| CC(C)(C)n1cc(-c2ccnc(NCCCNS(=O)(=O)c3ccc(F)cc3)c2)c(-c2cccc(F)c2)n1 | 92.2% |
| O=C1NCCC12CCN(c1c(Cl)cncc1-c1ccc(O)cc1)CC2 | 112% |
| COc1ccc2c(O)c(/C=C3\N=Nc4ccccc43)oc2c1C[C@@H]1CCNC[C@H]1F | 71.4% |
| CC(C)=NNc1ccccn1 | 32.8% |
| O=C1/C(=C/c2cccs2)SC(=S)N1CCCN1CCOCC1 | 111% |
| COc1cc(-c2csc(NC(=O)c3cc(-n4cnc(C)c4)cc(C(F)(F)F)c3)n2)cc(OC)c1OC | 72.4% |
| COc1ccc(-c2nc3c(c(-c4ccccc4)nn3-c3ccccc3)c(-c3ccc(N4CCOCC4)cc3)c2C#N)cc1 | 104% |
| N#CC1=C(c2ccc(Cl)cc2)Nc2c(c(-c3ccc(Cl)cc3)nn2-c2ccccc2)C12C(=O)Nc1ccc(Cl)cc12 (stereo not given) | 65% |
| CC(C)c1ccc(COCc2cc(CN3CCCC3)c(O)c3ncccc23)cc1 | 2.49% (active) |
| Cc1ccc(/C=N/Nc2nc(Nc3ccccc3)nc(-n3nc(C)cc3C)n2)cc1 | 73.3% |
| C1=C(N2CCCC2)CCC1 | 103% |
| CC(C)=CCC[C@](C)(O)[C@H]1CC[C@]2(C)[C@@H]1CC[C@@H]1[C@@]3(C)Cc4nccnc4C(C)(C)[C@@H]3CC[C@]12C | 94.6% |
| O=C(c1ccc(-c2nc(CSc3nc4ccccc4s3)no2)cc1)N1CCSCC1 | 75.9% |
| COc1ccc(C(=O)Nc2ncc(Cc3ccc(F)cc3)s2)cc1 | 28.7% |
| COc1ccc2c(c1)[n+]([O-])c(C(=O)/C=C/C=C(\Cl)c1cc(OC)c(OC)c(OC)c1)c(C)[n+]2[O-] | -3.57% (active) |
| O=C1c2cccc(NCCN=Cc3cc(O)ccc3O)c2C(=O)c2c(NCCN=Cc3cc(O)ccc3O)cccc21 | -9.1% (active) |
| Cc1ccc(C(C(N)=O)C(C(N)=O)c2ccccc2)cc1 (stereo not given) | 111% |
| Fc1cc2c(cc1Cl)N(c1ncnc3ccc(-c4cnc5[nH]ncc5c4)cc13)CC2 | 54.8% |
| COc1ccc2nc(NC(=O)CSc3nnc4n3S(=O)(=O)c3ccccc3N4C)sc2c1 | 97.9% |

| Compound | growth |
| --- | --- |
| COc1ccc(C2=Nc3c/c(=C\c4c(O)[nH]c5ccc(Cl)cc45)ccc3=N2)cc1 | 28.2% |
| C=CCn1c(SCC(=O)Nc2ccc(C(=O)/C=C/c3cc4cc(OC)ccc4nc3Cl)cc2)nnc1-c1ccc(Br)cc1 | 99.3% |
| CCOC(=O)c1cc(-c2ccc([N+](=O)[O-])cc2)n(-c2ccc(C(=O)O)c(O)c2)c1C | 103% |
| Cc1c(-n2nnc(-c3nc4ccccc4s3)c2N)c(=O)n(-c2ccccc2)n1C | 103% |
| O=C1N[C@@H]2NC(=[N+]3CCOCC3)N[C@@H]2N1 | 103% |
| O=C(NCc1ccccc1)Nc1ccccc1CNc1nc(Nc2ccc(OCCN3CCCC3)cc2)ncc1Cl | 86.2% |
| CNC(=O)c1cc(Oc2ccc3nc(NC(C)=O)sc3c2)ccn1 | 109% |
| COc1ccc(/C=C2\COc3ccc(O)cc3C2=O)c(OC)c1OC | 80.9% |
| CC(=O)N1N=C(c2ccc(Nc3nc(Nc4ccc(Cl)cc4)nc(Nc4ccc(Cl)cc4)n3)cc2)CC1c1ccco1 (stereo not given) | 91.9% |
| Nc1nc2c([nH]1)c1[nH]c3ccccc3c1c1[nH]c3ccccc3c21 | 67.8% |
| CCN1CC(=O)N(/N=C2\C(=O)Nc3ccccc32)C1=S | 87% |
| O=C(Cn1c2c(c3ccccc31)CCCC2)Nc1ccc(-c2nc3ccccc3s2)cc1 | 102% |
| C#Cc1cccc(Nc2ncnc3ccc(-c4cnc(N)nc4)cc23)c1 | 28.4% |
| COc1ccc2[nH]cc(C(c3cc(F)cc(F)c3)c3c[nH]c4ccc(OC)cc34)c2c1 | 93.4% |
| COc1cc(-c2nc3cc(Cl)c(Cl)cc3[nH]2)ccc1OCC(=O)N=Nc1c(O)[nH]c2ccc([N+](=O)[O-])cc12 | 88.7% |
| C=C1C(=O)O[C@H]2[C@H]1CC/C(COC(=O)CCSCCC(=O)OC/C1=C/CC[C@@]3(C)O[C@H]3[C@H]3OC(=O)C(=C)[C@@H]3CC1)=C\CC[C@@]1(C)O[C@@H]21 | 86.9% |
| COC(=O)c1c2c(c(C)[n+]([O-])c1C)C(=O)C=C(NCc1ccc(Br)cc1)C2=O | -77.2% (active) |
| CC(C)c1ccc(NC(=O)Nc2ccc(NC(=O)CCCC(=O)NOCc3ccccc3)cc2)cc1 | 91.2% |
| COC(=O)c1ccc2c(c1)C(=O)c1c-2n(CCCN)c(=O)c2cc([N+](=O)[O-])ccc12 | -93.2% (active) |
| O=Nc1c(-c2c(O)[nH]c3ncccc23)[nH]c2ccccc12 | 45.9% |
